# Test results reported in PubChem BioAssay (Tox21).
# Values without a mark were called inactive. Results filed as inconclusive are left out. A call without a number means that no potency is given here. Calls of active or inactive are those of the source. Unless noted, calls follow the shape of the full dose curve.
# Legend:
# [1] = Nuclear factor erythroid 2-related factor 2/antioxidant responsive element (Nrf2/ARE) small molecule agonists: qHTS cell viability counter screen in human keratinocytes (AID 1919968; active = well fitted curve in the direction sought with a large enough effect in the repeat runs; an effect the other way counts as inactive or inconclusive; also: nearly all actives have a fitted effect of over 55% in size)
# Summary of the method: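 KeratinoSens HaCaT cells, 1,500/well, preincubated 5 h, then exposed to compounds in DMSO for 23 h at 37 C/5% CO2. Viability read as CellTiter-Fluor fluorescence after 1 h, in the same wells as the ARE-luciferase read.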
# [2] = Nuclear factor erythroid 2-related factor 2/antioxidant responsive element (Nrf2/ARE) small molecule agonists: luciferase reporter gene qHTS assay in human keratinocytes (AID 1919969); also: nearly all actives have a fitted effect of over 35% in size; also: potency is read from the fitted curve at half-maximal effect
# [3] = target: Gonadotropin-releasing hormone receptor (Homo sapiens) (UniProt P30968); assay: Human gonadotropin-releasing hormone receptor (GnRHR) small molecule agonists, calcium flux assay in GnRHR-HEK293 cells (AID 1920063); also: nearly all actives have a fitted effect of over 35% in size
# Sequence of Gonadotropin-releasing hormone receptor (Homo sapiens) (P30968 whole entry, looked up): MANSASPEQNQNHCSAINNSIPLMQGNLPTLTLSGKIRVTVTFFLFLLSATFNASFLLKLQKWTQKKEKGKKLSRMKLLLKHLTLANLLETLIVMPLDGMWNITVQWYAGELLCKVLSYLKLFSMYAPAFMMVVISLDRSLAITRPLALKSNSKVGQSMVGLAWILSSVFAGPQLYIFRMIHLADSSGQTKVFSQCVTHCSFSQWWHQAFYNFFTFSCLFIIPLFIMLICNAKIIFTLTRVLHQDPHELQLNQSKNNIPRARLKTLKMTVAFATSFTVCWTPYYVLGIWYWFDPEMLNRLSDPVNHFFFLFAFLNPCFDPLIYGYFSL
# Summary of the method: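 HEK293 cells stably expressing human GnRHR were dye-loaded for 1 h at 37 C. Compound was added in agonist mode and fluorescence (Ex/Em 480/540) recorded kinetically for 3 min. Fifteen concentrations, triplicates.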
# [4] = target: KiSS-1 receptor (Homo sapiens) (UniProt Q969F8); assay: Human kisspeptin (KISS1R) small molecule agonists, calcium flux assay in KISS1R-HEK293 cells (AID 1920064; active = well fitted curve in the direction sought with a large enough effect in the repeat runs; an effect the other way counts as inactive or inconclusive)
# Sequence of KiSS-1 receptor (Homo sapiens) (Q969F8 whole entry, looked up): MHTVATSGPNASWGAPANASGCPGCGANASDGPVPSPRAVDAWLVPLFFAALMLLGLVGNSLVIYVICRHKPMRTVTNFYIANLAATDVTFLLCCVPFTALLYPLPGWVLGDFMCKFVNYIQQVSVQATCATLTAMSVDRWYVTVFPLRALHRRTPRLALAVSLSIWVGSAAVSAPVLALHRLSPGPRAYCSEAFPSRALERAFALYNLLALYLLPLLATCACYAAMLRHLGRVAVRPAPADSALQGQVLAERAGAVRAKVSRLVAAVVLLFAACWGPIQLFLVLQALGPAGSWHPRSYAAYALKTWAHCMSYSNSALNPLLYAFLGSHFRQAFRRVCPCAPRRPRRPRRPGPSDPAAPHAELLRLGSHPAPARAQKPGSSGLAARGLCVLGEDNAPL
# Summary of the method: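 HEK293 cells stably expressing human KISS1R were loaded with calcium dye for 1 h at 37 C, then given compound; fluorescence (Ex/Em 480/540) was read kinetically for 3 min. Fifteen concentrations, triplicate.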
# [5] = G protein-coupled receptor (GPCR) small molecule agonists, calcium flux assay: HEK293 wild type cell line counter screen (AID 1920065)
# Summary of the method: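 Wild-type HEK293 cells plated 18 h, loaded with calcium dye 1 h at 37 C, then compounds added in agonist mode (ATP as positive control). Kinetic fluorescence Ex/Em 480/540 recorded 3 min at 1 sec intervals; 15 concentrations, triplicate.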
# [6] = p53 small molecule agonists, cell-based qHTS assay with human liver microsomes (AID 1963577);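 also: p53 response element beta-lactamase reporter cells with liver microsomes plus NADPH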
# Summary of the method: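 16 h, 37 C exposure of p53RE-bla cells to compounds with human liver microsomes and NADPH (0.5 mg/mL final each); detection via LiveBLAzer mixture, 2 h dark at room temperature.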
# [7] = p53 small molecule agonists, cell-based qHTS assay with rat liver microsomes (AID 1963578)
# Summary of the method: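 With rat liver microsomes and NADPH present (0.5 mg/mL final each), p53RE-bla cells are treated with compound for 16 h at 37 C. LiveBLAzer detection mixture is then applied for 2 h at room temperature in the dark.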
# [8] = p53 small molecule agonists, cell-based qHTS assay with human liver microsomes: qHTS cell viability counter screen (AID 1963579); also: nearly all actives have a fitted effect of over 45% in size
# Summary of the method: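 In this multiplexed counter screen, the reporter plates were subsequently treated with CellTiter-Glo so that cell viability, reflected by luminescence, could be recorded for p53RE-bla cells dosed 16 h with compounds under microsomal activation (HLM and NADPH).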
# [9] = p53 small molecule agonists, cell-based qHTS assay with rat liver microsomes: qHTS cell viability counter screen (AID 1963580); also: nearly all actives have a fitted effect of over 45% in size
# Summary of the method: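 p53RE-bla HCT-116 cells were exposed 16 h at 37 C to compounds with rat liver microsomes (0.5 mg/mL) and NADPH (0.5 mg/mL). Viability was measured in the same wells as ATP content by CellTiter-Glo luminescence.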
# [10] = p53 small molecule agonists, cell-based qHTS assay: qHTS cell viability counter screen (AID 1963581); also: nearly all actives have a fitted effect of over 45% in size
# Summary of the method: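 p53RE-bla HCT-116 cells, compounds added 5 h after plating and incubated 16 h at 37 C. Cytotoxicity measured in the same wells as intracellular ATP by CellTiter-Glo luminescence after 30 min at room temperature.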
# [11] = p53 small molecule agonists, cell-based qHTS assay (AID 1963582; active = well fitted activation curve with a large enough effect in the signal ratio in the repeat runs, not every such curve was filed as active; the % refers to the signal ratio)
# Summary of the method: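 p53RE-bla reporter cells, compounds added in DMSO after 5 h plating, incubated 16 h at 37 C. Beta-lactamase read via 2 h room-temperature LiveBLAzer B/G FRET substrate, fluorescence intensity.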
# [12] = target: Muscarinic acetylcholine receptor M1 (Homo sapiens) (UniProt P11229); assay: Cholinergic receptor muscarinic 1 (CHRM1) small molecule antagonists, cell-based qHTS assay (AID 1963588); also: nearly all actives have a fitted effect of over 40% in size
# Sequence of Muscarinic acetylcholine receptor M1 (Homo sapiens) (P11229 whole entry, looked up): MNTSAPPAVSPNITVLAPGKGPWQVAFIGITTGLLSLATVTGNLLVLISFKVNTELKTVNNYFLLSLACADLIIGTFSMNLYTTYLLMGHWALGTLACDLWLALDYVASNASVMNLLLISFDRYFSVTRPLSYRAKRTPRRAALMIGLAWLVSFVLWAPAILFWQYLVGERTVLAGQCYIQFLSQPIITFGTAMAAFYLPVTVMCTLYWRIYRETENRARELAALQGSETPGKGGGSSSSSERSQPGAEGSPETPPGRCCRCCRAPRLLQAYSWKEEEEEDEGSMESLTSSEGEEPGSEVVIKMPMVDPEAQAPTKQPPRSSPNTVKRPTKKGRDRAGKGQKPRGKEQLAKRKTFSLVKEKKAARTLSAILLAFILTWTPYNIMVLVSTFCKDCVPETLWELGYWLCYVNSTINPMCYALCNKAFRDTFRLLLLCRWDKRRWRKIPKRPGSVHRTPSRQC
# Summary of the method: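 CHRM1-CHO calcium-flux assay, antagonist mode. Cells were seeded 18 h, dye-loaded 1 h at 37 C and given compound for 5 min at RT, then acetylcholine was added at 50nM. FDSS fluorescence was read 3 min; 15 concentrations, three runs.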
# [13] = target: Muscarinic acetylcholine receptor M1 (Homo sapiens) (UniProt P11229); assay: Cholinergic receptor muscarinic 1 (CHRM1) small molecule agonists, cell-based qHTS assay (AID 1963589); also: nearly all actives have a fitted effect of over 35% in size
# Summary of the method: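 CHO cells stably expressing human CHRM1 were loaded with calcium dye for 1 h at 37 C, then compound was added in agonist mode. Intracellular calcium fluorescence was followed kinetically at 1 s intervals. Fifteen concentrations were tested in three independent runs.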
# [14] = target: Beta-2 adrenergic receptor (Homo sapiens) (UniProt P07550); assay: Adrenergic beta2 receptor (ADRB2) small molecule antagonists, cell-based qHTS assay (AID 1963592); also: series mostly up to about 92 µM; nearly all actives have a fitted effect of over 50% in size
# Sequence of Beta-2 adrenergic receptor (Homo sapiens) (P07550 whole entry, looked up): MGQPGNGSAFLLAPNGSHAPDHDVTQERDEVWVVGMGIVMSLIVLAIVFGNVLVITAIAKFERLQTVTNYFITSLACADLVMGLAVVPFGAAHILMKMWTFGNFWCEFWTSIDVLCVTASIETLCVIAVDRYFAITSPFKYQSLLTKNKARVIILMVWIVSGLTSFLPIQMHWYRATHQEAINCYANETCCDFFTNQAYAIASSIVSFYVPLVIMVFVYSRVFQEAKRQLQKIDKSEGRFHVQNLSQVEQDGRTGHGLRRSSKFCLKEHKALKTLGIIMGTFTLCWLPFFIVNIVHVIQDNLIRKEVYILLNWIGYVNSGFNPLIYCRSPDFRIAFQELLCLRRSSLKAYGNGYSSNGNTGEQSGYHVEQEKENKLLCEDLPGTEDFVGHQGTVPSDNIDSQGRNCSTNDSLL
# Summary of the method: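 Cells (CHO, stable ADRB2 overexpression) incubated 18-20hr at 37C; compounds added from DMSO; agonist mix (1nM isoproterenol, 100uM IBMX, 25uM Ro-20-1724) added; 0.5hr RT; d2-cAMP and anti-cAMP-cryptate added; 1hr RT; 665/615 nm read.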
# [15] = target: Beta-2 adrenergic receptor (Homo sapiens) (UniProt P07550); assay: Adrenergic beta2 receptor (ADRB2) small molecule agonists, cell-based qHTS assay (AID 1963593);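 also: CHO cells stably overexpressing human ADRB2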
# Summary of the method: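 CHO cells stably over-expressing ADRB2 were plated overnight at 37C, then dosed with compounds plus a stimulation mix containing 100uM IBMX and 25uM Ro-20-1724 for 0.5hr at room temperature. cAMP was measured by HTRF competition, 1hr.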
# [16] = target: D(2) dopamine receptor (Homo sapiens) (UniProt P14416); assay: Dopamine D2 receptor (DRD2) small molecule agonists, cell-based qHTS assay (AID 1963594); also: nearly all actives have a fitted effect of over 35% in size
# Sequence of D(2) dopamine receptor (Homo sapiens) (P14416 whole entry, looked up): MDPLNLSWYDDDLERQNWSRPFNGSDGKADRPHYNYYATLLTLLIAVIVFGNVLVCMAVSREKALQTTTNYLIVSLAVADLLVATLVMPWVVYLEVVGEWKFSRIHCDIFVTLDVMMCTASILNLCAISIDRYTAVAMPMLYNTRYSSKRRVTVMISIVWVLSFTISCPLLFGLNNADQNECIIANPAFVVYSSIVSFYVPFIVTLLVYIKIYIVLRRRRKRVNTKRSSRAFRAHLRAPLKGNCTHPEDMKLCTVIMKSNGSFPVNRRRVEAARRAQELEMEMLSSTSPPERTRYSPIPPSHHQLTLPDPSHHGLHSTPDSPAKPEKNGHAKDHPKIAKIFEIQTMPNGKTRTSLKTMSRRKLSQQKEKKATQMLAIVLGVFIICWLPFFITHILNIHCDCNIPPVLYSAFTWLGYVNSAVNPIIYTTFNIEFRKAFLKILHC
# Summary of the method: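 HEK293 cells stably expressing human DRD2, pre-treated with PDE inhibitor Ro20-1724 (0.1 mM final) and compound 10 min at room temperature, then stimulated with NKH477 (200nM […]) for 30 min. cAMP read by HTRF (665/620 nm).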
# [17] = target: D(2) dopamine receptor (Homo sapiens) (UniProt P14416); assay: Dopamine D2 receptor (DRD2) small molecule antagonists, cell-based qHTS assay (AID 1963595; active = well fitted inhibition curve with a large enough effect in the signal ratio in the repeat runs, with a control signal flat; the % refers to the signal ratio)
# Summary of the method: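 DRD2-HEK293; 0.1 mM Ro20-1724; cpd 10 min RT; NKH477 200 nM + quinpirole 12 nM, 30 min RT; HTRF cAMP (cAMP-d2/anti-cAMP cryptate), 665/620 nm ratio after 1 h.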
# [18] = cAMP Responsive Elements (CRE) small molecule agonists, cell-based qHTS assay (AID 1963590)
# Summary of the method: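 CRE-bla HEK 293T cells, 2,000/well in DMEM with 10% dialyzed FBS and 25 mM HEPES, pre-incubated 18 h at 37 C, then exposed to compound 3 h at 37 C. Beta-lactamase reporter read with LiveBLAzer B/G FRET substrate after 2 h at room temperature.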
# [19] = cAMP Responsive Elements (CRE) small molecule antagonists, cell-based qHTS assay (AID 1963591; active = well fitted inhibition curve with a large enough effect in the signal ratio in the repeat runs, not every such curve was filed as active; the % refers to the signal ratio)
# Summary of the method: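 CRE-bla HEK293T cells plated 18 h, then given compound plus NKH477 at 0.25 uM final for 3 h at 37C. Beta-lactamase reporter read with LiveBLAzer B/G FRET substrate after 2 h at room temperature.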
smiles,measurement,setting,value
C=CC(=O)OCCOC(=O)CCC(=O)O,Potency,[1],inactive
same,Potency,[2],61.1 µM (active)
same,Potency,[3],inactive
same,outcome,[4],inactive
same,outcome,[5],inactive
same,Potency,[6],inactive
same,Potency,[7],inactive
same,Potency,[8],inactive
same,Potency,[9],inactive
same,Potency,[10],inactive
same,Potency,[11],inactive
same,Potency,[12],inactive
same,Potency,[13],inactive
same,Potency,[14],inactive
same,Potency,[15],inactive
same,Potency,[16],inactive
same,Potency,[17],inactive
[O]=[Mo](=[O])=[O],"activity change, negative = cytotoxicity",[1],1.36% [at 19 µM]
same,"activity, positive = activation",[2],-5.06% [at 19 µM]
same,activity change,[3],"-0.246% [at 11.8 µM, stronger effect = higher value]"
same,activation,[4],-1.57% [at 15.8 µM]
same,activation,[5],-0.132% [at 11.8 µM]
same,activation,[6],-1.11% [at 13.5 µM]
same,activation,[7],-0.845% [at 13.6 µM]
same,"activity change, negative = cytotoxicity",[8],2.49% [at 13.5 µM]
same,"activity change, negative = cytotoxicity",[9],5.17% [at 13.5 µM]
same,"activity change, negative = cytotoxicity",[10],14.2% [at 13.5 µM]
same,activation,[11],-2.07% [at 13.5 µM]
same,"activity, negative = inhibition",[12],1.32% [at 12.6 µM]
same,activation,[18],0.435% [at 19 µM]
same,"activity change, negative = inhibition",[19],1.4% [at 18.9 µM]
same,"activity change, negative = inhibition",[14],-19.7% [at 19 µM]
same,activation,[16],-0.0356% [at 19 µM]
same,"activity change, negative = inhibition",[17],-0.307% [at 18.9 µM]
CC(=O)Nc1ccc(S(N)(=O)=O)cc1,Potency,[1],inactive
same,Potency,[2],inactive
same,Potency,[3],inactive
same,outcome,[4],inactive
same,outcome,[5],inactive
same,Potency,[6],inactive
same,Potency,[7],inactive
same,Potency,[8],inactive
same,Potency,[9],inactive
same,Potency,[10],inactive
same,Potency,[11],inactive
same,Potency,[12],inactive
same,Potency,[13],inactive
same,Potency,[18],inactive
same,Potency,[19],inactive
same,Potency,[14],inactive
same,Potency,[17],inactive
CCOC(=O)c1cccnc1,Potency,[1],inactive
same,Potency,[2],inactive
same,Potency,[3],inactive
same,outcome,[4],inactive
same,outcome,[5],inactive
same,Potency,[6],inactive
same,Potency,[7],inactive
same,Potency,[8],inactive
same,Potency,[9],inactive
same,Potency,[10],inactive
same,Potency,[11],inactive
same,Potency,[12],inactive
same,Potency,[14],inactive
same,Potency,[16],inactive
same,Potency,[17],inactive
O=C(N[C@@H](Cc1ccccc1)[C@@H](O)C(=O)N1C[C@@H](O)[C@@H](O)C1)c1cc2cc(Cl)ccc2[nH]1,Potency,[1],inactive
same,Potency,[2],inactive
same,Potency,[3],inactive
same,outcome,[4],inactive
same,outcome,[5],inactive
same,Potency,[6],inactive
same,Potency,[7],inactive
same,Potency,[8],inactive
same,Potency,[9],inactive
same,Potency,[10],inactive
same,Potency,[11],inactive
same,Potency,[12],inactive
same,Potency,[13],inactive
same,Potency,[19],inactive
same,Potency,[14],inactive
same,Potency,[15],inactive
same,Potency,[16],inactive
same,Potency,[17],inactive
CCCCCCCCc1ccc(S(=O)(=O)O)cc1,Potency,[1],inactive
same,Potency,[2],inactive
same,Potency,[3],inactive
same,outcome,[4],inactive
same,outcome,[5],inactive
same,Potency,[6],inactive
same,Potency,[7],inactive
same,Potency,[8],inactive
same,Potency,[9],inactive
same,Potency,[10],inactive
same,Potency,[11],inactive
same,Potency,[12],inactive
same,Potency,[13],inactive
same,Potency,[18],inactive
same,Potency,[14],inactive
same,Potency,[15],inactive
same,Potency,[16],inactive
same,Potency,[17],inactive
CCCCCc1ccc(N)cc1,Potency,[1],inactive
same,Potency,[2],inactive
same,Potency,[3],inactive
same,outcome,[4],inactive
same,outcome,[5],inactive
same,Potency,[6],inactive
same,Potency,[7],inactive
same,Potency,[8],inactive
same,Potency,[9],inactive
same,Potency,[10],inactive
same,Potency,[11],inactive
same,Potency,[12],inactive
same,Potency,[13],inactive
same,Potency,[19],inactive
same,Potency,[14],inactive
same,Potency,[15],inactive
same,Potency,[16],inactive
same,Potency,[17],inactive
